Data on ten compounds can be found in PubChem BioAssay (NCATS).

Inconclusive results are not listed. The source made the active and inactive calls. Unless noted, no rule for the calls is given here.

Assay [1] is described as follows: qHTS profiling for inhibitors of Plasmodium falciparum (3D7) proliferation (AID 743322).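 Also: infected erythrocytes exposed to compound for 72 h before lysis; 100% = DMSO vehicle wells and 0% = 0.29 µM artemisinin.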 The following applies: P. falciparum 3D7 proliferation; at 28.7 µM (top of the series). The essentials: (§1)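 Parasite DNA was quantified by SYBR Green I fluorescence (ex 485, em 535 nm) after overnight lysis in saponin/Triton buffer at room temperature. Cultures at 0.3% parasitemia and 2.5% hematocrit were first exposed to compound for 72 h at 37 C; signals were normalised to artemisinin (0.29 uM) and vehicle wells.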
On the technique in general: In qHTS, concentration-response curves come from the screen itself.

Assay [2] is described as follows: qHTS profiling for inhibitors of Plasmodium falciparum (DD2) proliferation (AID 743323). Particulars: lower = more inhibition; at 28.7 µM (top of the series). The essentials: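 Parasite proliferation measured via DNA-dye fluorescence, as uninfected erythrocytes lack DNA. Cultures at 0.3% parasitemia and 2.5% hematocrit incubated 72 h with compound; signal scaled between vehicle and 0.29 uM artemisinin wells.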

A short description of assay [3]: qHTS profiling for inhibitors of Plasmodium falciparum (HB3) proliferation (AID 743324; active = well fitted curve in the direction sought with a large enough effect; an effect the other way counts as inactive or inconclusive;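 also: 100% = DMSO vehicle wells and 0% = artemisinin-treated control wells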). The following applies: Plasmodium falciparum HB3 blood-stage proliferation; at 28.7 µM (top of the series). Put shortly: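 SYBR Green fluorescence (485 ex/535 em) of lysed cultures, incubated overnight at room temperature in the dark, quantifies parasite DNA. Infected erythrocytes at 0.3% parasitemia and 2.5% hematocrit were exposed 72 h; values normalized to DMSO and 0.29 uM artemisinin controls.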

Assay [4] can be described thus: qHTS profiling of the MIPE4 collection as inhibitors of Plasmodium falciparum (3D7) proliferation (AID 743344). Particulars: P. falciparum 3D7 in erythrocytes, SYBR Green DNA fluorescence, 72 h; at 28.5 µM (top of the series) unless noted. Put shortly:
as §1

Assay [5] is described as follows: qHTS profiling of the MIPE4 collection as inhibitors of Plasmodium falciparum (DD2) proliferation (AID 743345). The following applies: P. falciparum Dd2 in erythrocytes, SYBR Green DNA, 72 h; at 28.5 µM (top of the series) unless noted. Put shortly: as §1
A short description of assay [6]: qHTS profiling of the MIPE4 collection as inhibitors of Plasmodium falciparum (DD2) proliferation (Rep 2) (AID 743346). The following applies: P. falciparum Dd2 in erythrocytes, SYBR Green DNA, 72 h; at 28.5 µM (top of the series) unless noted. Put shortly: as §1
Assay [7] in a line: qHTS profiling of the MIPE4 collection as inhibitors of Plasmodium falciparum (HB3) proliferation (AID 743347).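 Also: plate controls were DMSO vehicle wells for no effect and artemisinin wells for full effect.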 Particulars: P. falciparum HB3 in erythrocytes, SYBR Green DNA, 72 h; at 28.5 µM (top of the series) unless noted. Put shortly:
as §1

Assay [8] is described as follows: High-throughput drug toxicity screening in the BPDCN cell line Gen2.2 (AID 1224824).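 Also: cells exposed to compounds for 48 h before reading.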 Particulars: Gen2.2 BPDCN cells; at 45.8 µM (top of the series) unless noted. The essentials:
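Seed 500 exponentially growing Gen2.2 cells/well; add compounds by pin tool; incubate 48 h, 37 °C, 5% CO2; add CellTiter-Glo, 15 min RT; read luminescence. % activity vs DMSO (100%) and bortezomib (0%).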

The nature of assay [9]: High-throughput drug toxicity screening in the BPDCN cell line Cal-1 (AID 1224825). The following applies: Cal-1 BPDCN cell viability, qHTS; at 45.8 µM (top of the series) unless noted. The essentials:
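Viability of the BPDCN line Cal-1 is measured as ATP-based luminescence (CellTiter-Glo) following 48 h incubation with compounds. Percent activity uses DMSO-treated wells as 100% and 9.2 uM bortezomib as 0%.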

Assay [10] can be described thus: qHTS assay for measurement of the activity of small molecule inhibitors on Zika virus induced Caspase-3 activity in human iPSC derived neural progenitor cells (hNPCs) (AID 1224857; active = well fitted curve in the direction sought with a large enough effect; an effect the other way counts as inactive or inconclusive; also: nearly all actives have a fitted effect of over 65% in size; also: potency is read from the fitted curve at half-maximal effect). The essentials: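 hNPCs seeded 350 cells/well, cultured 16–20 h; compounds added 1 h before ZIKV (2 FFU/cell), 37 C 6 h. Caspase-Glo 3/7 luminescence after 30 min RT; % inhibition from induction scaled to uninfected (0%) and infected (100%) wells.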

The nature of assay [11]: qHTS assay for measurement of the activity of small molecule inhibitors on Zika virus induced Caspase-3 activity in human astrocytoma cells (AID 1224859; active = well fitted curve in the direction sought with a large enough effect; an effect the other way counts as inactive or inconclusive; also: potency is read from the fitted curve at half-maximal effect). Put shortly: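 Luminescence read-out (Caspase-Glo 3/7, 30 min RT) of caspase activity in SNB-19 cells infected 6 h with ZIKV, 2 FFU/cell, after 1 h compound pretreatment; % inhibition from induction normalised to uninfected (0%) and infected (100%) wells.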

Assay [12] is described as follows: qHTS Assay for Identifying Gametocytocidal Compounds (AID 743244; active = well fitted curve in the direction sought with a large enough effect; an effect the other way counts as inactive or inconclusive;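 also: % is scaled to controls: 0 for no effect and ±100 for the full control effect; actives lower the fluorescent signal which means gametocytes are killed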). The following applies: P. falciparum 3D7 stage III-V gametocytes, alamarBlue, 72 h; max response: stronger effect = lower value. The essentials:
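P. falciparum 3D7 stage III–V gametocytes (20,000 cells/well) were exposed to compounds for 72 h at 37 °C, 5% CO2. AlamarBlue was then added for 24 h; decreased resorufin fluorescence (Ex 525/Em 598 nm) indicated loss of viability.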

On to `N#CCNC(=O)c1ccc(-c2ccnc(Nc3ccc(N4CCOCC4)cc3)n2)cc1`, for which the remaining parasite growth % (stronger effect = lower value) in assay [1] was determined as 5.35%. In [2], this compound showed an activity, percent of control of 14%. Also, in [3], the remaining proliferation (% of control), lower = more inhibition turned out to be 10.2%. The parasite growth, % of DMSO control in assay [4] was determined as 4.16%. Besides, in assay [5], the parasite growth remaining, % of DMSO control (lower = more inhibition) stood at 12.8%. Besides, in assay [6], the parasite growth, % of control (lower = inhibition) amounted to 13.1%. The compound also showed a growth, % of control in [7] of 4.94%. The cell viability, % of control (lower = more cytotoxic) in [8] is 55.1%. The compound further returned a viability (% of control) in assay [9] of 32.6%. Also, the Potency entry in [10] and in assay [11] was “inactive” in each case.

For `O=C(C=Cc1cccc(S(=O)(=O)Nc2ccccc2)c1)NO`, the remaining parasite growth % (stronger effect = lower value) in assay [1] turned out to be 0.201%. In [2], this compound gave an activity, percent of control of 0.981%. In addition, the remaining proliferation (% of control), lower = more inhibition in assay [3] was determined as 0.6%. In assay [4], this compound registered a parasite growth, % of DMSO control of 4.9% [at 57.5 µM]. In addition, in assay [5], the parasite growth remaining, % of DMSO control (lower = more inhibition) turned out to be 6.53% [at 57.5 µM]. Besides, in assay [6], the parasite growth, % of control (lower = inhibition) came out at 18.3% [at 57.5 µM]. The growth, % of control in assay [7] stood at 8.45% [at 57.5 µM]. For the same compound, the cell viability, % of control (lower = more cytotoxic) in assay [8] came to 8.69% [at 92.2 µM]. Moreover, in [9], the viability (% of control) was determined as 3.98% [at 92.2 µM]. Also, the Potency result in [10] and in [11] was “inactive” in each case.

On to `CC(=O)OCCN1C(=O)c2c(C)nc3ccc(S(=O)(=O)N4CCOCC4)cc3c2C1=O`, for which the max response in assay [12] is 15.6% (inactive). In addition, in assay [1], the remaining parasite growth % (stronger effect = lower value) was 96.2%. For the same compound, the remaining proliferation (% of control), lower = more inhibition in assay [3] came out at 103%. The same compound yielded a parasite growth, % of DMSO control in [4] of 365%. For the same compound, the parasite growth remaining, % of DMSO control (lower = more inhibition) in assay [5] stood at 102%. The compound further gave a parasite growth, % of control (lower = inhibition) in assay [6] of 86.6%. Moreover, the growth, % of control in assay [7] was 666%. The compound also showed a cell viability, % of control (lower = more cytotoxic) in [8] of 69.9%. Further, the viability (% of control) in [9] stood at 47.9%. Besides, the Potency entry in assay [10] and in [11] was “inactive” in each case.

In the case of `COc1cc2ncn(-c3cc(OCc4ccccc4C(F)(F)F)c(C(N)=O)s3)c2cc1OC`, the max response in [12] was 18.7% (inactive). Also, the remaining parasite growth % (stronger effect = lower value) in [1] was 18.7%. Further, the remaining proliferation (% of control), lower = more inhibition in assay [3] stood at 13%. In assay [4], this compound registered a parasite growth, % of DMSO control of 41.3%. Moreover, the parasite growth remaining, % of DMSO control (lower = more inhibition) in [5] turned out to be 65%. This compound also came in with a parasite growth, % of control (lower = inhibition) in [6] of 44.3%. Moreover, in assay [7], the growth, % of control was 35.9%. The same compound showed a cell viability, % of control (lower = more cytotoxic) in assay [8] of 43.1%. For the same compound, the viability (% of control) in [9] turned out to be 4.46%. The Potency entry in [10] and in assay [11] was “inactive” each time.

Consider `Cc1ccc(C(=O)Nc2cccc(C(F)(F)F)c2)cc1-c1ccc2nc(NCCN3CCOCC3)ncc2c1`, for which the remaining parasite growth % (stronger effect = lower value) in assay [1] is -2.64%. Moreover, in assay [2], the activity, percent of control was found to be 0.812%. The remaining proliferation (% of control), lower = more inhibition in assay [3] is -1.12%. The compound further gave a parasite growth, % of DMSO control in assay [4] of 6.03%. The parasite growth remaining, % of DMSO control (lower = more inhibition) in [5] stood at 7.55%. The same compound returned a parasite growth, % of control (lower = inhibition) in assay [6] of 22.9%. Besides, the growth, % of control in [7] was 8.15%. Also, the cell viability, % of control (lower = more cytotoxic) in assay [8] came out at 11.1%. The viability (% of control) in assay [9] was found to be 5.9%. The Potency entry in assay [10] and in assay [11] was “inactive” throughout.

For the compound `CCn1nnc2c(N3CCOCC3)nc(-c3ccc(NC(=O)Nc4ccc(C(=O)N5CCN(C)CC5)cc4)cc3)nc21`, the parasite growth, % of DMSO control in [4] came out at 6.79%. In assay [5], the parasite growth remaining, % of DMSO control (lower = more inhibition) is 6.26%. The parasite growth, % of control (lower = inhibition) in [6] came out at 13.6%. Also, the growth, % of control in [7] turned out to be 5.28%. The compound further returned a cell viability, % of control (lower = more cytotoxic) in assay [8] of 28.1%. This compound also displayed a viability (% of control) in [9] of 26.6%. In addition, the Potency result in assay [10] and in assay [11] was “inactive” each time.

`OCc1ccc(-c2ccc(-c3ccc(CO)s3)o2)s1` had a parasite growth, % of DMSO control in assay [4] of 78.4%. Besides, the parasite growth remaining, % of DMSO control (lower = more inhibition) in assay [5] came out at 79.5%. In addition, in assay [6], the parasite growth, % of control (lower = inhibition) is 47.9%. In addition, the growth, % of control in [7] came out at 64.5%. Also, in [8], the cell viability, % of control (lower = more cytotoxic) was determined as 1.11%. The same compound registered a viability (% of control) in assay [9] of 1.47%. Moreover, the Potency in assay [10] is 26.4 µM (active). For the same compound, the Potency result in [11] is “inactive”.

In turn, `COc1cccc(-c2ccc(NC(=O)C3=C(C(=O)O)CCC3)c(F)c2)c1` came in with a parasite growth, % of DMSO control in assay [4] of 64.2%. The parasite growth remaining, % of DMSO control (lower = more inhibition) in assay [5] was 90.8%. This compound also yielded a parasite growth, % of control (lower = inhibition) in assay [6] of 53%. The cell viability, % of control (lower = more cytotoxic) in assay [8] was determined as 19%. In addition, the viability (% of control) in [9] is 4.11%. Moreover, the Potency was 2.64 µM (active) in [10] and 2.35 µM (active) in [11].

Turning to `C[C@@H]1CN(CC(=O)Nc2ccc3c(c2)Cc2cccc(-c4cc(=O)cc(N5CCOCC5)o4)c2S3)C[C@H](C)O1`, the remaining parasite growth % (stronger effect = lower value) in assay [1] is -0.753%. In addition, in assay [3], the remaining proliferation (% of control), lower = more inhibition is -0.663%. The compound further returned a parasite growth, % of DMSO control in assay [4] of 7.08%. The parasite growth remaining, % of DMSO control (lower = more inhibition) in assay [5] was found to be 20.9%. Also, the parasite growth, % of control (lower = inhibition) in assay [6] came out at 9.57%. The growth, % of control in assay [7] was determined as 2.59%. Besides, the cell viability, % of control (lower = more cytotoxic) in assay [8] amounted to 11.9%. In addition, the viability (% of control) in assay [9] was determined as 13.3%. Besides, the Potency entry in [10] and in [11] was “inactive” each time.

In turn, `Cc1ccc(NC(=O)C2(c3ccc4c(c3)OC(F)(F)O4)CC2)nc1-c1cccc(C(=O)O)c1` had a parasite growth, % of DMSO control in assay [4] of 7.25%. In assay [5], the parasite growth remaining, % of DMSO control (lower = more inhibition) was determined as 6.69%. In assay [6], this compound displayed a parasite growth, % of control (lower = inhibition) of 7.61%. For the same compound, the growth, % of control in [7] amounted to 5.22%. This compound registered a cell viability, % of control (lower = more cytotoxic) in [8] of 8.23%. The compound further displayed a viability (% of control) in assay [9] of 6.82%. Further, the Potency entry in assay [10] and in assay [11] was “inactive” each time.
